Screening results (PubChem)
PAFAH1B3 FP inh = PAFAH1B3 enzyme inhibitors, primary screen, biochemical, fluorescence polarization, human | Platelet-activating factor acetylhydrolase IB subunit alpha1 (Homo sapiens), Q15102 | recombinant PAFAH1B3, FP-rhodamine probe | inhibition, % at 3.39 µM | actives 0.28% (n = 340,000) | AID 492972, 2010;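 active = inhibition above the screen-wide average of all tested compounds plus 3 SD, cut at about 25% in these data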;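 also: 0% = enzyme with DMSO only and 100% = wells lacking PAFAH1B3 protein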
Target sequence (Q15102 whole entry, looked up): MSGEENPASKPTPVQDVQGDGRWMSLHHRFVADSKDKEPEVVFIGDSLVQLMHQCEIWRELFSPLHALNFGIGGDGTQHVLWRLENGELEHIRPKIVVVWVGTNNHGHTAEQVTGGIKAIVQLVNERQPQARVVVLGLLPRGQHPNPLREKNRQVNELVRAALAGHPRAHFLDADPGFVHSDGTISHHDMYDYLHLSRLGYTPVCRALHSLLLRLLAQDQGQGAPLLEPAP
PAFAH2 inh = PAFAH2 enzyme inhibitors, primary screen, biochemical, fluorescence polarization, human; inhibition, % at 3.39 µM; Platelet-activating factor acetylhydrolase 2, cytoplasmic (Homo sapiens), Q99487; AID 492956, 2010; recombinant PAFAH2, FP-rhodamine activity probe; actives 0.99% (n = 340,000);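 active = inhibition above the mean over all tested compounds plus 3 SD, cut at about 30% in these data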;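 also: inhibitors block probe labeling of enzyme so polarization drops; 0% = enzyme with DMSO and 100% = wells lacking PAFAH2 protein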
PAFAH1B2 FP inh = PAFAH1B2 enzyme inhibitors, primary screen, biochemical, fluorescence polarization, human; recombinant PAFAH1B2, FP-rhodamine activity probe; inhibition, % at 3.39 µM; actives 1.2% (n = 340,000); Platelet-activating factor acetylhydrolase IB subunit alpha2 (Homo sapiens), P68402;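 active = inhibition above the mean of all tested compounds plus 3 SD, cut at about 24% in these data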;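 also: 0% = enzyme with DMSO and 100% = wells lacking PAFAH1B2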
ZTA DNA inh = ZTA (EBV) inhibition in EBNA-1 counter-screen. ZTA-DNA binding, fluorescence polarization. inhibition, % at 11 µM. P03206. actives 0.15% (n = 320,000); in the data active = inhibition above about 33%
Target sequence (P03206 whole entry, looked up): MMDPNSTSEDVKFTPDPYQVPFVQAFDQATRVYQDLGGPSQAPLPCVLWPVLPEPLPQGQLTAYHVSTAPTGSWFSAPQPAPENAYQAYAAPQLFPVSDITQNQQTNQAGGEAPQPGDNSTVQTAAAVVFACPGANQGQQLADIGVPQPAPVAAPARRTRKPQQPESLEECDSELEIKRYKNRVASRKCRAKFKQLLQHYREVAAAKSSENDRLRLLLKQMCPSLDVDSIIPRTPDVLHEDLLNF
rCAG RNA binder = binders of r(CAG) RNA repeats, primary screen, biochemical, fluorescence; r(CAG) RNA repeat, TO-PRO-1 dye displacement fluorescence; actives 1.3% (n = 370,000); inhibition, % at 3 µM;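 active = inhibition above the plate cutoff, the mean of all test compounds on that plate plus 3 SD, cut at about 35% in these data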;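 also: 0% = DMSO alone and 100% = 100 µM mitoxantrone as full dye displacement; higher means more dye released from RNA so lower well fluorescence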
EBNA-1 inh = EBNA-1 DNA-binding inhibitors, primary screen, biochemical, fluorescence polarization; inhibition, % at 14.8 µM; actives 0.34% (n = 300,000); in the data active = inhibition above about 28%
PAFAH1B3 conf FP = PAFAH1B3 enzyme inhibitors, confirmation, biochemical, fluorescence polarization, human; inhibition, % at 3.39 µM; shares compounds with PAFAH1B3 FP inh; actives 30% (n = 390); recombinant PAFAH1B3, FP-Rh activity-based probe; AID 493032, 2011;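 active = average inhibition over triplicate runs above the hit cutoff set in the earlier primary screen, cut at about 25% in these data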;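 also: 0% = enzyme with DMSO and 100% = wells lacking PAFAH1B3 protein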
* = called active by the depositor; · = not tested or not shown. Most compounds without a hit are left out; they make up all but 2.9% or so of the library.

SMILES	PAFAH1B3 FP inh	PAFAH2 inh	PAFAH1B2 FP inh	ZTA DNA inh	rCAG RNA binder	EBNA-1 inh	PAFAH1B3 conf FP
COC(=O)[C@]12C[C@H](CC(=O)NCc3ccccc3)C(=O)N(Cc3ccc4c(c3)OCO4)C1=C[C@H](C(C)C)O[C@@H]2C1CC1	·	·	·	·	3	·	·
S=C(Nc1ccc2nsnc2c1)NC1CCCCC1	56*	6	15	2	2	-11	2
Cn1cc(CCCC(=O)NCc2ccc(F)cc2)c2ccccc21	14	-10	-2	·	-7	·	·
C=CC(=O)N=c1sc2ccccc2n1-c1ccccc1	55*	1	9	-2	-7	-3	47*
CCOc1ccc(N(CC(=O)Nc2c(C)n(C)n(-c3ccccc3)c2=O)S(=O)(=O)c2ccc(C(C)(C)C)cc2)cc1	·	·	·	·	4	·	·
C[C@@H]1O[C@@H](Oc2c(-c3cc(O)c(O)c(O)c3)oc3cc(O)cc(O)c3c2=O)[C@H](O)[C@H](O)[C@H]1O	44*	-40	5	-18	7	-9	22
O=C(CSc1nccc(=O)[nH]1)N1CCc2ccccc2C1	28*	2	4	-6	0	-2	5
COc1ccc(C(=O)c2nccc3cc(OC)c(OC)cc23)cc1OC	57*	12	10	-31	·	·	8
O=C(NC1(O)C(=O)c2ccccc2C1=O)c1ccccc1	36*	16	9	-4	-1	-9	37*
CC(=O)N(/N=C1\Sc2ccccc2C1=O)c1ccccc1	44*	11	13	·	5	·	62*
COc1cc(OC)c(NC2=CC(=O)C(=O)c3ccccc32)cc1Cl	42*	12	10	-10	2	-4	33*
O=c1c(=Nc2ccccc2O)c(=O)c2ccccc12	50*	7	10	-13	-4	6	12
ON=C1c2ccccc2-c2ccc(O)cc21	37*	7	3	·	15	·	28*
CCOc1ccc(N=Nc2c(=O)[nH]n3c(=O)c4c([nH]c23)CCCC4)cc1	6	9	7	-2	4	-10	·
Cc1ccc(S(=O)(=O)NC(=O)Nc2ccc(C)cc2C)cc1	28*	-5	5	·	-2	·	7
O=C(COC(=O)/C=C/c1ccccc1)NCCNC(=O)COC(=O)/C=C/c1ccccc1	2	-1	1	-3	-6	-6	·
O=C(CSc1nc2ccsc2c(=O)n1CC1CCC(C(=O)O)CC1)c1ccc(Cl)cc1 (stereo not drawn)	27*	6	16	0	23	4	4
N#CCCN(Cc1ccccc1)S(=O)(=O)c1cccs1	2	9	6	-2	-5	-11	·
N/C(=N\C(=O)OCc1ccccc1)N(Cc1ccccc1)C(C#CC1=CCCCC1)Cc1ccccc1 (stereo not drawn)	·	·	·	·	12	·	·
COC(=O)N/N=C1/C/C(=N\NC(=O)OC)c2ccccc21	38*	18	3	-7	0	1	16
COc1ccc(OC)c(C(c2c(C)[nH][nH]c2=O)c2c(C)[nH][nH]c2=O)c1	4	6	0	3	5	3	·
CN(C)S(=O)(=O)c1cccc(NC(=O)COC(=O)c2cccnc2Cl)c1	14	23	3	·	6	·	·
O=C1NC(=O)c2cc(Br)cc3cccc1c23	46*	-1	6	6	5	3	53*
O=[N+]([O-])c1ccc(Cl)c(S(=O)(=O)Nc2ccc(-c3ccc(N4CCOCC4)nn3)cc2)c1	-1	4	0	-11	27	1	·
CCCN=C1NC(=O)C(CC(=O)NCCc2ccccc2)S1 (stereo not drawn)	13	6	8	9	-1	3	·
SMILES	PAFAH1B3 FP inh	PAFAH2 inh	PAFAH1B2 FP inh	ZTA DNA inh	rCAG RNA binder	EBNA-1 inh	PAFAH1B3 conf FP
O=C(C1CCCN(S(=O)(=O)c2cccs2)C1)N1CCN(Cc2ccccc2)CC1 (stereo not drawn)	·	·	·	·	2	·	·
CCC(=O)Nc1ccc(S(=O)(=O)Nc2nccs2)cc1	4	8	4	-5	5	5	·
CC1(C(=O)NS(=O)(=O)c2ccc(C#N)cc2)CCN1C(=O)Cc1cccc2ccccc12 (stereo not drawn)	·	·	·	·	12	·	·
COC(=O)NN=C1CCC(c2ccccc2)CC1 (stereo not drawn)	3	1	3	·	-3	·	·
Oc1ccc(CCNc2c3ccccc3nc3ccccc23)cc1O	40*	14	15	1	14	0	33*
CC(C)CC1c2[nH]c3ccccc3c2CCN1CCCn1cccn1 (stereo not drawn)	·	·	·	-12	-9	-8	·
CCN(Cc1cn(Cc2ccccc2)nn1)S(=O)(=O)c1ccccc1Br	·	·	·	·	-1	·	·
O=C(NN1C(=O)/C(=C/c2cc([N+](=O)[O-])ccc2O)SC1=S)c1ccccc1O	·	·	·	19	·	4	·
COn1c(-c2ccccc2)nc2c1CCc1c-2no[n+]1[O-]	26*	2	4	-10	4	5	27*
COCCCNC(=O)c1cccc(S(=O)(=O)N2CC3(C)CC2CC(C)(C)C3)c1 (stereo not drawn)	4	-5	14	-6	-11	-11	·
O=[N+]([O-])c1ccc(N/N=C/c2c[nH]c3ccccc23)c(S(=O)(=O)Nc2ccc(Cl)cc2)c1	30*	27	15	-5	6	-21	16
COc1ccc(OC)c(Nc2cc3ccccc3c(=O)[nH]2)c1	38*	12	6	-3	3	-18	15
Oc1ccccc1/C=N/n1c(COc2ccccc2)n[nH]c1=S	43*	3	10	-13	11	-3	5
Cc1ccc(S(=O)(=O)Nc2cccc(S(=O)(=O)N3CCCC3)c2)cc1C	7	-2	8	·	10	·	·
COc1cc2sc3cc(NCCCN4CCOCC4)ccc3c(=O)c2cc1OC	28*	11	5	·	-4	·	11
O=C1Nc2c(Cl)cc(Cl)cc2C1=O	43*	13	16	·	2	·	23
Cc1ccc(C(=O)O)cc1N1C(=O)c2cccc3cc(Br)cc(c23)C1=O	57*	2	3	-1	15	2	57*
CC(NCc1ccco1)C(=O)N1CCCC1 (stereo not drawn)	·	·	·	·	6	·	·
COc1cc(OC)c2cc(C(=O)N/N=C/c3ccccc3O)[nH]c2c1	29*	9	11	0	9	-12	21
